Measured values: PubChem BioAssay AID1159580 (chemical genetic matrix, 2015)
Out of some 5,500 compounds screened, about 2,000 (36%) were called active. Not shown: some 18% with an inconclusive outcome. No stated cut-off is given here; in the data, active means normalized growth mostly below about 0.91 (no sharp cut-off); inconclusive means no clear call, values can overlap the other calls; inactive means mostly above about 0.92. The list shows a part of the results.

Assay: chemical genetic growth profiling, strain panel (AID 1159580);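 further: tested at 20 µM; growth read once vehicle control cultures reached saturation at 30 °C; 1 = growth at the plate median or of vehicle wells; lower values mean less growth of the strain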
Settings: growth OD

Measured: normalized growth

Nc1c2ccccc2nc2ccccc12 (tested in a mixture with another compound)
active: S. cerevisiae deletion strains, locus YKL009W, strain mrt4, active compounds read low 0.811 | S. cerevisiae deletion strains, locus YKL085W, strain MDH1 (second series), active compounds read low 0.899 | S. cerevisiae deletion strains, locus YKL085W, strain MDH1, active compounds read low 0.899 | S. cerevisiae deletion strains, locus YKL160W, strain elf1, active compounds read low 0.597 | S. cerevisiae deletion strains, locus YKL190W, strain CNB1, active compounds read low 0.717 | S. cerevisiae deletion strains, locus YKR001C, strain vps1, active compounds read low 0.292 | S. cerevisiae deletion strains, locus YLL001W, strain dnm1, active compounds read low 0.603 | S. cerevisiae deletion strains, locus YLL026W, active compounds read low 0.707 | S. cerevisiae deletion strains, locus YLL041C, strain sdh2, active compounds read low 0.897 | S. cerevisiae deletion strains, locus YLR027C, strain aat2, active compounds read low 0.604 | S. cerevisiae deletion strains, locus YLR039C, strain RIC1, active compounds read low 0.601 | S. cerevisiae deletion strains, locus YLR058C, strain SHM2, active compounds read low 0.538 | S. cerevisiae deletion strains, locus YLR113W, strain HOG1, active compounds read low 0.506 | S. cerevisiae deletion strains, locus YLR221C, strain rsa3, active compounds read low 0.634 | S. cerevisiae deletion strains, locus YLR258W, strain gsy2, active compounds read low 0.603 | S. cerevisiae deletion strains, locus YLR262C, strain YPT6 (second series), active compounds read low 0.573 | S. cerevisiae deletion strains, locus YLR262C, strain YPT6, active compounds read low 0.604 | S. cerevisiae deletion strains, locus YLR268W, strain sec22, active compounds read low 0.622 | S. cerevisiae deletion strains, locus YLR320W, strain mms22, active compounds read low 0.507 | S. cerevisiae deletion strains, locus YLR330W, strain CHS5, active compounds read low 0.826 | S. cerevisiae deletion strains, locus YLR342W, strain FKS1 (second series), active compounds read low 0.662 | S. cerevisiae deletion strains, locus YLR370C, strain arc18, active compounds read low 0.803 | S. cerevisiae deletion strains, locus YLR418C, strain cdc73, active compounds read low 0.723 | S. cerevisiae deletion strains, locus YML016C, strain PPZ1, active compounds read low 0.714 | S. cerevisiae deletion strains, locus YML032C, strain rad52, active compounds read low 0.37 | S. cerevisiae deletion strains, locus YML120C, strain ndi1, active compounds read low 0.439 | S. cerevisiae deletion strains, locus YML124C, strain tub3, active compounds read low 0.84 | S. cerevisiae deletion strains, locus YMR058W, strain fet3, active compounds read low 0.69 | S. cerevisiae deletion strains, locus YMR078C, strain ctf18, active compounds read low 0.642 | S. cerevisiae deletion strains, locus YMR129W, active compounds read low 0.844 | S. cerevisiae deletion strains, locus YMR205C, strain PFK2, active compounds read low 0.669 | S. cerevisiae deletion strains, locus YMR223W, strain ubp8, active compounds read low 0.579 | S. cerevisiae deletion strains, locus YMR263W, strain SAP30, active compounds read low 0.746 | S. cerevisiae deletion strains, locus YNL067W, strain RPL9B, active compounds read low 0.477 | S. cerevisiae deletion strains, locus YNL128W, strain TEP1, active compounds read low 0.76 | S. cerevisiae deletion strains, locus YNL153C, strain GIM3, active compounds read low 0.701 | S. cerevisiae deletion strains, locus YNL183C, strain NPR1, active compounds read low 0.483 | S. cerevisiae deletion strains, locus YNL209W, strain ssb2, active compounds read low 0.729 | S. cerevisiae deletion strains, locus YNL233W, strain BNI4, active compounds read low 0.707 | S. cerevisiae deletion strains, locus YNL248C, strain rpa49, active compounds read low 0.599 | S. cerevisiae deletion strains, locus YNL250W, strain rad50, active compounds read low 0.782 | S. cerevisiae deletion strains, locus YNL271C, strain bni1, active compounds read low 0.891 | S. cerevisiae deletion strains, locus YNL298W, strain CLA4, active compounds read low 0.858 | S. cerevisiae deletion strains, locus YNL307C, strain MCK1, active compounds read low 0.439 | S. cerevisiae deletion strains, locus YNL322C, strain KRE1, active compounds read low 0.771 | S. cerevisiae deletion strains, locus YNR049C, strain mso1, active compounds read low 0.899 | S. cerevisiae deletion strains, locus YNR052C, strain pop2, active compounds read low 0.732 | S. cerevisiae deletion strains, locus YOL006C, strain TOP1, active compounds read low 0.475 | S. cerevisiae deletion strains, locus YOL012C, strain htz1 2.2 [resistant] | S. cerevisiae deletion strains, locus YOL147C, strain pex11, active compounds read low 0.832 | S. cerevisiae deletion strains, locus YOR001W, strain rrp6, active compounds read low 0.508 | S. cerevisiae deletion strains, locus YOR061W, strain CKA2, active compounds read low 0.744 | S. cerevisiae deletion strains, locus YOR069W, strain VPS5, active compounds read low 0.825 | S. cerevisiae deletion strains, locus YOR070C, strain gyp1, active compounds read low 0.732 | S. cerevisiae deletion strains, locus YOR080W, strain dia2, active compounds read low 0.816 | S. cerevisiae deletion strains, locus YOR083W, strain WHI5, active compounds read low 0.56 | S. cerevisiae deletion strains, locus YOR106W, strain vam3, active compounds read low 0.529 | S. cerevisiae deletion strains, locus YOR136W, strain idh2, active compounds read low 0.866 | S. cerevisiae deletion strains, locus YOR144C, strain elg1, active compounds read low 0.766 | S. cerevisiae deletion strains, locus YOR184W, strain ser1, active compounds read low 0.535 | S. cerevisiae deletion strains, locus YOR231W, strain MKK1, active compounds read low 0.41 | S. cerevisiae deletion strains, locus YOR265W, strain rbl2, active compounds read low 0.851 | S. cerevisiae deletion strains, locus YOR270C, strain vph1, active compounds read low 0.577 | S. cerevisiae deletion strains, locus YOR290C, strain snf2, active compounds read low 0.379 | S. cerevisiae deletion strains, locus YPL051W, strain arl3, active compounds read low 0.628 | S. cerevisiae deletion strains, locus YPL055C, strain LGE1, active compounds read low 0.572 | S. cerevisiae deletion strains, locus YPL078C, strain atp4, active compounds read low 0.727 | S. cerevisiae deletion strains, locus YPL106C, strain sse1, active compounds read low 0.779 | S. cerevisiae deletion strains, locus YPL240C, strain hsp82, active compounds read low 0.618 | S. cerevisiae deletion strains, locus YPL256C, strain CLN2, active compounds read low 0.499 | S. cerevisiae deletion strains, locus YPR119W, strain clb2, active compounds read low 0.85 | S. cerevisiae deletion strains, locus YPR167C, strain met16, active compounds read low 0.699 | S. cerevisiae deletion strains, strain wtn01, active compounds read low 0.549 | S. cerevisiae strains, strain wild type, active compounds read low 0.698
inactive: S. cerevisiae deletion strains, locus YKL068W, active compounds read low 0.969 | S. cerevisiae deletion strains, locus YKR026C, strain gcn3, active compounds read low 0.957 | S. cerevisiae deletion strains, locus YKR091W, strain srl3, active compounds read low 0.95 | S. cerevisiae deletion strains, locus YLR102C, strain apc9, active compounds read low 0.943 | S. cerevisiae deletion strains, locus YLR342W, strain FKS1, active compounds read low 0.945 | S. cerevisiae deletion strains, locus YLR357W, strain rsc2, active compounds read low 1.11 | S. cerevisiae deletion strains, locus YLR371W, strain rom2, active compounds read low 0.98 | S. cerevisiae deletion strains, locus YLR384C, strain iki3, active compounds read low 0.932 | S. cerevisiae deletion strains, locus YMR125W, strain sto1, active compounds read low 0.963 | S. cerevisiae deletion strains, locus YMR231W, strain pep5, active compounds read low 0.94 | S. cerevisiae deletion strains, locus YMR307W, strain GAS1, active compounds read low 0.806 | S. cerevisiae deletion strains, locus YNL071W, strain lat1, active compounds read low 0.958 | S. cerevisiae deletion strains, locus YNL322C, strain KRE1 (second series), active compounds read low 0.981 | S. cerevisiae deletion strains, locus YOR316C, strain cot1, active compounds read low 0.938 | S. cerevisiae deletion strains, locus YPL241C, strain CIN2, active compounds read low 0.935 | S. cerevisiae deletion strains, locus YPR141C, strain kar3, active compounds read low 1 | S. cerevisiae deletion strains, locus YPR163C, strain tif3, active compounds read low 0.964
